ALR inh: human ALR oxidase inhibition via reduced H2O2 | actives 3.8% (n = 290,000) | inhibition, % (test concentration not listed) | purified ALR, DTT oxidation, H2O2 HRP-luminol luminescence | AID 485317;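 active = mean replicate inhibition above about 79%, with every replicate also reaching it, limit read from the data; inconclusive = only one of the two criteria met; inactive = mean below limit and not every replicate reaching it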
NTR1 ag: agonists of human neurotensin receptor NTR1; P30989; NTR1-U2OS beta-arrestin-GFP spot imaging, agonist mode; activation, % at 20 µM; actives 0.17% (n = 330,000); AID 493036;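 active = activation at or above 40% of the spot to cytoplasm intensity ratio, with at least 20 cells analyzed; inconclusive = wells under 20 cells, flagged as cytotoxic or low count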;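 note: 0% = DMSO without peptide and 100% = 100 nM NTR1 peptide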
Target sequence (P30989 whole entry, looked up): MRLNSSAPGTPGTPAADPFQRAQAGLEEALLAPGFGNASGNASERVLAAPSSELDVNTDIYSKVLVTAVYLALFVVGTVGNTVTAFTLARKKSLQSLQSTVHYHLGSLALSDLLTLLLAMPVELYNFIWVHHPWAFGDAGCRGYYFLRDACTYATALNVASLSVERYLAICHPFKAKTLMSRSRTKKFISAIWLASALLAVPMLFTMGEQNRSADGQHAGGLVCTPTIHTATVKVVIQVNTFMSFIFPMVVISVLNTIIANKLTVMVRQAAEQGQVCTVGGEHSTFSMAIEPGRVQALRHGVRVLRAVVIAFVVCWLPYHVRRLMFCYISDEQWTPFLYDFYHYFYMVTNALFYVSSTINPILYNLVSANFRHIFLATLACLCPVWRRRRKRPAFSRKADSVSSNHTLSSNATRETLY
Cardio protect: modulators protecting cardiomyocytes from myocardial damage | H9c2 cardiomyocytes, H2O2 injury protection, ATPLite, 2 h | protection from H2O2 cell death, % at 20 µM | actives 0.63% (n = 360,000);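 active = compounds giving at least 50% protection of heart cells from peroxide-induced death in the single-dose screen, raw or plate-pattern-corrected value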;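 note: 0% = DMSO wells with peroxide and 100% = DMSO wells without peroxide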
UBC9 SUMO inh: SUMOylation inhibition; P63279; HTRF SUMOylation assay, SAE1/SAE2 + UBC9, in vitro; inhibition, % at 35 µM; actives 0.36% (n = 290,000); AID 2006; in the data active = inhibition above about 50%, passing the limit was not always enough; inconclusive = no clear call, values can overlap the other calls
Target sequence (P63279 whole entry, looked up): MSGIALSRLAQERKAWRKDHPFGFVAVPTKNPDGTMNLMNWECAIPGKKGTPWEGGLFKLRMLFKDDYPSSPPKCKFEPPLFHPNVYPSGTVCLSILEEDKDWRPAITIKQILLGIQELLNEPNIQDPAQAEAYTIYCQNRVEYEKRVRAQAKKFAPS
Starred values were filed as active, the others as inactive; ? = inconclusive; · = no result shown. This is a sample that favours compounds with a hit; in the whole collection about 3.9% have one here.

SMILES	ALR inh	NTR1 ag	Cardio protect	UBC9 SUMO inh
CCOC(=O)C1CCCN(C(=O)c2ccc(S(=O)(=O)N3CCOCC3)cc2)C1 (stereo not given)	2	-4	0	·
CCOC(=O)Cc1cc(=O)n2[nH]cc(-c3ccc(Cl)cc3)c2n1	99*	1	12	9
COc1ccc(CNC(=O)CS(=O)Cc2nc(-c3ccc(C)cc3)oc2C)cc1 (stereo not given)	99*	-1	-7	-1
O=C(CCc1ccc(O)cc1)c1c(O)cc(O)cc1O[C@@H]1O[C@H](CO)[C@@H](O)[C@H](O)[C@H]1O	81*	1	3	6
CCOC(=O)/C=C/C(=O)OCC(=O)Nc1c(Cl)cccc1Cl	15	2	32	7
CC(=O)O[C@H]1CC[C@H]2[C@@H]3CCc4cc(O)ccc4[C@H]3CC[C@]12C	5	1	-6	-18
COC(=O)CCC(=O)OC1(C)C(=O)C=C2C=C(C3CC3)N(C3CC3)C=C2C1=O (stereo not given)	-23	0	1	17
CC(C)=CCc1c(O)cc2oc3c(CC=C(C)C)c(O)c(O)c(CC=C(C)C)c3c(=O)c2c1O	-14	4	-15	50*
S=C(NC1CCCC1)N1CCN(c2cccc(Cl)c2)CC1	-2	-2	-16	-3
Cn1cc(Br)c(C(=O)Nc2sc3c(c2C(N)=O)CCC3)n1	-6	2	12	27
CCN(C[C@H]1N[C@@](Cc2ccccc2)(C(=O)OC)[C@H]2C(=O)N(C)C(=O)[C@@H]12)S(=O)(=O)c1ccc(OC(F)(F)F)cc1	·	-2	41	·
Nc1nc(N)c(Br)c(Nc2ccc(Cl)c(Cl)c2)n1	·	·	-11	·
Cc1oc(-c2ccccc2F)nc1CS(=O)(=O)CC(=O)NC1CCCC1	37	-2	-1	7
Fc1ccc2nc(N3CCOCC3)sc2c1	·	0	-8	4
COc1cccc(Nc2ccc(C(=O)O)cc2N)c1	99*	0	-4	8
S=C(NC1CC1)N1CCN(c2ccc(Cl)cc2)CC1	98*	-1	-4	1
Cc1ccc(Sc2ncccc2C(=O)O)cc1C	58	1	7	-2
O=C(NN=C1CCCC1)c1cc(Br)ccc1O	75	-1	5	4
CCCn1c(NCc2cccc(OC)c2O)nc2ccccc21	94*	-2	-1	13
COc1cc(C)c(CNc2ccc(OC)c(OC)c2)cc1C	82*	·	·	38
O=C(Cn1cnc([N+](=O)[O-])n1)c1ccc(O)c(O)c1	94*	0	-1	-11
S=C(NCC1CCCO1)Nc1ccc(Nc2ccccc2)cc1 (stereo not given)	99*	4	-11	-13
CN(C)c1ccc(NC(=O)CCN2C(=O)c3cccc([N+](=O)[O-])c3C2=O)cc1	100*	1	4	9
O=C(O)c1ccc(N/N=C/c2cc(Br)cs2)cc1	98*	0	0	-4
Cc1cccc(/N=C/c2c(O)ccc3oc4c(c23)CCCC4)n1	0	7	75*	14
SMILES	ALR inh	NTR1 ag	Cardio protect	UBC9 SUMO inh
CN(c1ccccc1)c1nc(N2CCCC2)nc(-n2ccnc2)n1	-1	8	20	0
COC(=O)C1CCN(C(=O)Cc2ccccc2OC)CC1	-1	-2	-4	1
CCC(=O)Nc1nc(C)c(-c2csc(Nc3cccc(C(=O)O)c3)n2)s1	88*	3	-6	10
C1CCC(n2nnnc2CN2CCN(C3CCCC3)CC2)CC1	·	-2	-4	12
COc1cccc(/C=N/Nc2ncnc3scc(-c4ccccc4)c23)c1O	4	18	70*	-40
Cc1ccc(-c2nc3cnccn3c2Nc2c(C)cccc2C)o1	98*	1	-8	11
COc1cc(Nc2c3ccccc3nc3ccccc23)cc(OC)c1OC	94*	12	-11	2
Cc1nc2cc(-c3ccccc3)nn2c(C)c1CCC(=O)N1CCN(c2ccccc2)CC1	0	8	26	-14
O=C(NCSc1ccnc(SCNC(=O)c2ccccc2)n1)c1ccccc1	20	-1	4	5
O=C(CSc1nc2ccccc2s1)Nc1cc(C(=O)O)cc(C(=O)O)c1	99*	-1	5	8
NC(=S)NNc1ccc(Cl)c(Cl)c1	·	5	2	8
COc1ccc(CCNc2ncnc3c2nnn3Cc2ccccc2)cc1OC	·	2	10	8
O=C(NCC(=O)N1CCN(c2ccccc2O)CC1)c1ccco1	90*	0	0	10
CCCCCOc1ccc(C2C(C(=O)c3ccc(C)o3)=C(O)C(=O)N2c2cc(C)on2)cc1 (stereo not given)	98*	2	0	-9
Oc1c(Br)cc(Br)cc1C=NCc1ccccc1	-9	2	76*	25
O=C(O)C1C2CCC(O2)C1C(=O)Nc1cnn(Cc2ccccc2)c1 (stereo not given)	-11	0	6	5
Cc1cc(C(=O)CSc2nnc(NCc3ccccc3)s2)c(C)n1C	8	7	2	6
Cc1[nH]nc(-c2ccc(O)cc2O)c1-c1nc2ccccc2s1	87*	1	-2	-11
Cc1ccc(C(=O)O)cc1-c1ccc(/C=C2\SC(=O)N(CC(=O)Nc3ccccc3)C2=O)o1	0	1	-6	85*
CCN(CC)S(=O)(=O)c1ccc(N/N=C/c2ccc(O)cc2O)nc1	·	1	78*	-54
Cc1c(C=O)c2ccccn2c1C(=O)c1ccc(Cl)c([N+](=O)[O-])c1	-10	20	51*	24
CC1CC(C)CN(C(=O)CCNS(=O)(=O)c2cccs2)C1 (stereo not given)	-4	3	3	-4
CN1CCc2c(sc3c2C(=O)NC(c2ccc(-c4ccc(Cl)cc4)o2)N3)C1 (stereo not given)	91*	-2	6	6
COC(=O)c1ccccc1NCc1cc(=O)oc2cc(O)c(O)cc12	45	4	67*	0
Cn1c(CSc2nc3ccccc3s2)n[nH]c1=S	98*	0	-7	-5
SMILES	ALR inh	NTR1 ag	Cardio protect	UBC9 SUMO inh
CC1=NN(c2ccccc2)C(=O)/C1=C/c1ccc(Cl)cc1	7	0	-6	78
CCCCOc1ccc(C(=O)N/C(=C\c2ccc(OC)cc2)C(=O)OCc2ccco2)cc1	-2	0	57*	-5
CCOC(=O)CSc1nc2cc(C(=O)N3CCC(C(N)=O)CC3)ccc2c(=O)n1C1CCCCC1	97*	0	7	8
COc1cc(NS(=O)(=O)c2ccc(NC(=O)COc3ccccc3Cl)cc2)nc(OC)n1	93*	-1	·	-2
COc1ccc(S(=O)(=O)N2CCC(NC(=O)N3CCOCC3)CC2)cc1	-2	0	-2	8
CC(OC(=O)CCN=C1NS(=O)(=O)c2ccccc21)C(=O)N(C)c1ccccc1 (stereo not given)	1	1	-5	·
Cc1cccc2c(N=Nc3ccc(S(=O)(=O)Nc4ccc(Cl)cc4)cc3[N+](=O)[O-])c(O)[nH]c12	-2	2	-2	68*
O=C(NC1CCCCC1)c1cccnc1Sc1ccccc1Cl	-5	0	-5	14
COc1ccccc1NC(=O)CSc1nc2nc(C)cc(C)c2c(=O)[nH]1	91*	0	4	23
Cc1cccc(OC(=O)c2ccc3nccnc3c2)c1	2	1	11	2
